Each structure is given as a SMILES string. About 370 (0.13%) of roughly 290,000 compounds were called active. This is one part of a sample in which actives are shown more often than they occur.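 The calls were made as follows: active = spots per cell inhibited over 60%, with over 100 cells counted and total cytoplasm intensity under 500,000; inconclusive = wells with under 100 cells, flagged as likely toxic; inactive = the rest.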 Measured potencies and affinities stand elsewhere.

The assay deals with G-protein coupled receptor 55 (Homo sapiens) (UniProt Q9Y2T6). In words: GPR55 antagonists blocking LPI-driven arrestin recruitment, primary screen, imaging, U2OS, beta-arrestin-GFP, LPI agonist (AID 2013).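 Also: U2OS cells stably carrying GPR55 and arrestin-GFP stimulated by 5 µM LPI near EC80; imaged beta-arrestin-GFP aggregate spots per cell after agonist stimulation; plate controls were LPI-stimulated DMSO wells for no effect and DMSO wells without LPI for full effect.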 As to conditions: U2OS GPR55 beta-arrestin-GFP translocation imaging, LPI antagonism; at 10 µM; active compounds read high. Background: Arrestin recruitment assays detect the binding of arrestin to an activated receptor.
Sequence of G-protein coupled receptor 55 (Homo sapiens) (Q9Y2T6 whole entry, looked up): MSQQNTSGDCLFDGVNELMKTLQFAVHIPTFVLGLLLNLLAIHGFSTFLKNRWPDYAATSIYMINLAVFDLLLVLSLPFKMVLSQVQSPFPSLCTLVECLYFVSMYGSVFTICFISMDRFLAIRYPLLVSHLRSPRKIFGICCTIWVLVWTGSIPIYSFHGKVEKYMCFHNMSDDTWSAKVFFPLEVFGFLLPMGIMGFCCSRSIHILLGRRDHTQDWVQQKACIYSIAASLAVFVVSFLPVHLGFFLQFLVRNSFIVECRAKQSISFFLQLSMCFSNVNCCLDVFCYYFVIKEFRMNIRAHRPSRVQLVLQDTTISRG
As a reminder, the inhibition is the drop in the measured response relative to a control, in per cent. Turning to `CCOC(=O)c1sc(NC(=O)CSc2ncn(-c3ccccc3)n2)nc1C`, the inhibition is 14.4% (inactive).
The same measure for `CCOC(=O)c1c(C)[nH]c(C)c1S(=O)(=O)NCCN1CCN(c2cc(Cl)ccc2C)CC1`: 11.1% (inactive).
The same measure for `COc1ccc(NC(=O)CCCn2c(=O)[nH]c3ccccc3c2=O)cc1`: 27.9% (inactive).
The same measure for `Nc1c(O)ccc2c1C(=O)c1ccccc1C2=O`: -0.3% (inactive).
As for `CCc1ccc(C(=O)NC(=S)Nc2ccc(N3CCOCC3)cc2)cc1`, the inhibition is 4.3% (inactive).
The same measure for `Cc1nnc(SCC2=C(C(=O)O)N3C(=O)C(NC(=O)C(C)n4nc(C(F)(F)F)cc4C)C3SC2)s1` (stereo not drawn): 0.4% (inactive); for `COC(=O)c1ccc(C#Cc2ccccc2)o1`: -12.1% (inactive); for `Cc1ccc(S(=O)(=O)NCCc2nnc3ccc(SCC(=O)Nc4nc5ccccc5s4)nn23)cc1`: -1.2% (inactive).
The same measure for `Cc1ccc(OCC(O)Cn2c3ccccc3c3ccccc32)cc1` (stereo not drawn): 6.3% (inactive).
`COc1ccc(NS(=O)(=O)c2ccc3nc(COc4ccc(C#N)cc4)[nH]c3c2)cc1`: the inhibition was 6% (inactive).
Regarding `O=C(NCC(=O)N1CCN(S(=O)(=O)/C=C/c2ccccc2)CC1)c1ccc(Cl)cc1`, the inhibition is 10.1% (inactive).
Under `Oc1ccc(/C=N/Nc2nc(-c3cccnc3)nc3ccccc23)c(O)c1` stands 1.9% (inactive); under `COc1ccc(/C=C(\C#N)C(=O)OCC(=O)Nc2ccc(-c3nc4ccc(C)cc4s3)cc2)cc1`, -6.4% (inactive); under `COc1ccc(C)cc1Nc1n[n+](-c2ccccc2)c(-c2ccc(SC)cc2)s1`, 4.4% (inactive).
Under `CCN1C(=O)C(O)(C2COC(C)(C)CC2=O)c2ccccc21` (stereo not drawn) stands 7.4% (inactive); under `O=C(CCS(=O)(=O)c1cccc2nonc12)N1CCOCC1`, -5.5% (inactive); under `Cc1ccc(C)c(N2CCN(C(=O)Cn3ncc4c([nH]c5ccc(C)cc54)c3=O)CC2)c1`, 0.4% (inactive).
For `CCc1nc(C)cn1S(=O)(=O)c1ccc(Cl)c(Cl)c1Cl`, the inhibition is 18.7% (inactive).
The same measure for `Cc1cc(C)cc(-c2nnc(SCC(=O)c3ccc4c(c3)OCCO4)o2)c1`: -7.3% (inactive); for `Cc1ccc(SCc2cn3cccnc3n2)cc1`: -13.1% (inactive).
Regarding `Cc1ccc(C(C)C)cc1S(=O)(=O)NCc1ccccn1`, the inhibition is 8.4% (inactive).
Under `COc1ccc(-c2csc(N(CC3CCCO3)C(=O)c3ccccc3)n2)cc1` (stereo not drawn) stands 0.7% (inactive); under `CC(=O)N1CCN(c2ccc(NC(=O)c3ccc([N+](=O)[O-])cc3Cl)cc2)CC1`, 3.5% (inactive).
Take `CC(C)c1ccc(CN2C(=O)NC3(CCCCCC3)C2=O)cc1`: the inhibition is 4.2% (inactive).
As to `COc1ccc(CNc2nc3c(c(C(F)(F)F)n2)CCCCC3)cc1`, the inhibition is 13.2% (inactive).
Under `CCOC(=O)C1=C(C(F)(F)F)Nc2ncnn2C1c1cccc(OC)c1OC` (stereo not drawn) stands 13.1% (inactive); under `N=c1n(CC(=O)c2ccc([N+](=O)[O-])cc2)c2ccccc2n1Cc1ccccc1`, 64.5% (active); under `Cc1ccc(NC2(C(F)(F)F)N=C(c3ccccc3)NC2=O)nc1` (stereo not drawn), 87% (active).
